# HTT ATP protect: protects HTT-Q103 PC12 cells, measured by ATP. PC12 HTT-Q103 induced, cytoprotection, ATP luminescence, 40 h. Potency, µM (top dose mostly 56.4 µM), for inactives: cytoprotection (ATP increase), actives largely listed as activators. 0.14% of 230,000 active; note: potency is the fitted concentration of half-maximal effect; % of control where 0% means no effect; nearly all actives have a fitted effect of over 45% in size
#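 Quantitative HTS on tebufenozide-induced (100 nM) PC12 cells expressing HTTQ103 exon 1–GFP; compounds tested as a concentration series; survival measured via cellular ATP.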
# IMPase inh: membrane-permeable compound that blocks inositol monophosphatase; inhibition (IP1 accumulation), % at 46.1 µM; P97697; 120,000 tested, under 10 active; CHO-M1 cells, IP1 accumulation, HTRF TR-FRET ratio; active = well fitted curve in the direction sought with a large enough effect in the signal ratio, not every such curve was filed as active; inconclusive = small, poorly fitted or top-dose-only effect, or a change in a side signal; inactive = no such curve, though single readings can be large or run the other way; the % refers to the signal ratio;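 note: cells stimulated with carbachol in lithium chloride buffer; plate controls were DMSO basal wells for no effect and reference inhibitor wells for full effect; higher means more IMPase inhibition seen as more IP1 and lower FRET ratio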
# Target sequence (P97697 whole entry, looked up): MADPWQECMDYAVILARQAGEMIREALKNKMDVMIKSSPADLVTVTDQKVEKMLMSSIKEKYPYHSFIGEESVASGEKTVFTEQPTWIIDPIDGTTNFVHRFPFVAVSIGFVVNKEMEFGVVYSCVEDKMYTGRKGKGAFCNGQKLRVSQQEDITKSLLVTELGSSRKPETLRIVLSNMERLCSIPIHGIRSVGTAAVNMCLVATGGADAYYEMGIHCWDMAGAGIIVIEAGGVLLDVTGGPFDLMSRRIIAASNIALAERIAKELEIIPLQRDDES
#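 CHO-M1 cells (CHO stably expressing M1 receptor), compound up to 46 uM final, stimulated with carbachol (50 uM as added) in buffer with 50mM LiCl, pH 7.4, 30 min at 37C. Cytosolic IP1 read by TR-FRET; AC50 from Hill fits.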
# ALDH1A1 inh: ALDH1A1 (human) enzyme inhibition | P00352 | Purified ALDH1A1, NADH fluorescence, propionaldehyde substrate | Potency, µM (series often up to 75.3 µM), for inactives: top-dose activity, negative = inhibition, most hits filed as inhibitors | 7.3% of 220,000 active | AID 1030; active = well fitted inhibition curve with a large enough effect, not every such curve was filed as active; inconclusive = small, poorly fitted or top-dose-only effect, or another doubt; inactive = no such curve, though single readings can be large or run the other way;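 note: potency is the fitted concentration of half-maximal effect; plate controls were no enzyme wells and a reference inhibitor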
# Target sequence (P00352 whole entry, looked up): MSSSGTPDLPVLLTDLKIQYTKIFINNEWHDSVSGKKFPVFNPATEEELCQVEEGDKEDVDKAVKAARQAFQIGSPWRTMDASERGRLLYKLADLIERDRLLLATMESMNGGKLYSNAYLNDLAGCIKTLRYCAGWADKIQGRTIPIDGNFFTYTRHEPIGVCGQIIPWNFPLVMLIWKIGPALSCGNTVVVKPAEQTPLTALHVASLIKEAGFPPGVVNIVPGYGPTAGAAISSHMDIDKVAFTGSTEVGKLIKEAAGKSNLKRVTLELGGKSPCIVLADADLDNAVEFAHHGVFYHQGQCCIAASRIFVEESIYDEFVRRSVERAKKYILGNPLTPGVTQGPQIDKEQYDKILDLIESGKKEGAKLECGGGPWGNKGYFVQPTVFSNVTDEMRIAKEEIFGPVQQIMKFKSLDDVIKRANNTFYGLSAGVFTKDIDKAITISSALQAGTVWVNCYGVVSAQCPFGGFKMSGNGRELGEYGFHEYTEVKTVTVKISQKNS
# IMPase Li cell: IMPase inhibition in cells with lithium potentiation; CHO-M1 cells, IP1 TR-FRET (IP-One), carbachol + lithium; Potency, µM (series often up to 59.4 µM), without a hit: at the highest dose activity, negative = IMPase inhibition, actives largely listed as inhibitors; 0.35% of 210,000 active; AID 1457;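 note: IP1 builds up when IMPase is blocked and the TR-FRET signal falls; potency is the fitted concentration of half-maximal effect; plate controls were basal vehicle for no effect and high inhibitor control for full effect; nearly all actives have a fitted effect of over 50% in size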
#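 IP1 accumulation measured by competitive TR-FRET in lysed CHO-M1 cells after 30 min compound exposure at 37C, with a small lithium addition to potentiate weak responses. Hill-equation AC50 from ratio and donor-channel data.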
# HPGD inh: inhibitors of human 15-hydroxyprostaglandin dehydrogenase (HPGD). purified HPGD, NADH fluorescence kinetic, PGE2 substrate. P15428. 4.3% of 150,000 active. Potency, µM, without a hit: at the top dose activity change, negative = inhibition, most hits filed as inhibitors; active = well fitted inhibition curve with a large enough effect, not every such curve was filed as active; inconclusive = small, poorly fitted or top-dose-only effect, or another doubt; inactive = no such curve, though single readings can be large or run the other way; note: potency is the fitted concentration of half-maximal effect; % is set by controls: 0 for no effect and ±100 for the full control effect
#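 NADH formation kinetics: reaction with 30 uM PGE2 and 1 mM NAD+ (final), 20 nM enzyme, Tris-HCl pH 8 with Tween 20, after 15 min compound preincubation at room temperature. Fluorescence change, last versus first of five reads.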
# HttQ103 aggreg: mutant huntingtin aggregation inhibition; PC12 HttQ103-GFP aggregates, Acumen cytometry, 40 h; Potency, µM (titrated, usually from 46.1 µM), inactives show top-dose activity change, negative = inhibition, usual class: inhibitors; 1.1% of 220,000 active; note: potency is the fitted concentration of half-maximal effect; % is set by controls: 0 for no effect and ±100 for the full control effect; nearly all actives have a fitted effect of over 60% in size
#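 Aggregate formation scored by laser-scanning cytometer (488 excitation, 500–530 emission) in lysed PC12 cells expressing Q103-GFP after 100 nM tebufenozide induction; library tested in dose series, with ATPLite reagent added in the multiplex.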
# Numbers without * were called inactive; ? = inconclusive; . = not tested or not shown; ! = a repeat was not active; [ ] = another dose, or the depositor's remark. This is a sample that favours compounds with a hit; in the whole collection about 9.4% have one here. Unless noted, calls come from the whole dose curve; as a rule, active = well fitted curve in the direction sought with a large enough effect; inconclusive = small, poorly fitted or top-dose-only effect, or another doubt; inactive = no such curve, though single readings can be large; an effect the other way counts as inactive or inconclusive.
SMILES,HTT ATP protect,IMPase inh,ALDH1A1 inh,IMPase Li cell,HPGD inh,HttQ103 aggreg
Cc1ccc(C(=O)N/C(=C\c2ccco2)C(=O)NCCCn2ccnc2)cc1C,11.9%[10 µM],-0.7,25.1µM*,2.0%,-28.0%,-16.6%
O=C(O)c1ccc(NC2=C/C(=N/S(=O)(=O)c3ccccc3)c3ccccc3C2=O)cc1,-179.7%,.,?,24.4%,.,15.8µM*
Cc1noc(C)c1C(=O)Nc1sc2c(c1C(N)=O)CCCCC2,-22.5%[0.074 µM],7.4,7.94µM*,13.5%[38.3 µM],?,5.2%
O=C(/C=C/c1ccc(O)c(O)c1)OC1C[C@](O)(C(=O)O)C[C@@H](O)[C@H]1O (some centres not stated),-11.4%,.,23.8µM*!,12.2%,-12.4%,.
COc1cc(/C=N/NC(=O)c2ccc(O)cc2)ccc1Oc1ccc([N+](=O)[O-])cn1,3.2%[10 µM],?,17.8%,-14.5%,22.4µM*,-4.9%
COc1ccc(CNC(=O)[C@H](C)[C@@H]2C[C@@]2(C)[C@@H](NC(=O)OCc2ccccc2)c2ccccc2)cc1OC,-11.4%,.,-3.8%,14.5%,?,-9.5%
COc1ccc(Nc2nnc(-c3ccc(C)c(S(=O)(=O)N4CCN(C)CC4)c3)c3ccccc23)cc1,.,2.5,.,.,.,.
CCCc1cc(=O)oc2cc(C)cc(O)c12,-48.5%[10 µM],-24.3,8.91µM*,1.3%[38.3 µM],-14.7%,?
Cc1cccc(N=Nc2c(C)[nH]n(C(N)=S)c2=O)c1C,-27.1%,.,17.8µM*,3.4%,.,-7.7%
CC(=O)C1=C(C)NC(SCC(=O)c2ccc(F)cc2)=C(C#N)C1c1ccco1 (configuration not stated),-20.3%,18.5,12.6µM*,4.7%[38.3 µM],25.1µM*,-7.2%
Cc1ccc(CNC(=O)COC(=O)C2CCN(S(=O)(=O)c3cccs3)CC2)cc1,-18.9%,.,-1.6%,6.3%,.,3.1%
Cc1nn(Cc2c(Cl)cccc2Cl)c(C)c1NC(=O)CCCn1nc([N+](=O)[O-])c(Cl)c1C,24.0%[10 µM],-3.8,6.31µM*,11.5%,-4.2%,-8.1%
CN(Cc1ccco1)c1ccnc(-c2cccc(C#N)c2)n1,-45.9%,.,?,18.0%,.,.
CC12C=C(/C=C/C=C/c3ccco3)C(C)(C1)C(/C=C/c1ccco1)CC2=O (configuration not stated),4.4%[10 µM],.,-13.5%[13.5 µM],.,.,.
C/C(CC(=O)NC1CCCCC1)=N\NC(=O)COc1ccc(C)cc1Br,-35.3%,.,?,?,.,-13.9%
CCOC(=O)CCN1C(=O)[C@H]2[C@@H]3[C@H](O)C=CC(=O)[C@H]3CC[C@H]2C1=O,?,.,-2.2%[13.5 µM],.,.,.
CCCNC(=O)CN(c1ccc(F)cc1)S(=O)(=O)c1ccc2c(c1)OCCO2,-3.7%,-2.1,-4.0%,18.3%[38.3 µM],-6.2%,8.7%
CCCCCCC(=O)N(O)C1CC(=O)N(c2ccc(Br)cc2)C1=O (configuration not stated),-81.3%,8.6,0.562µM*,-5.9%[38.3 µM],7.08µM*,24.6%
CCC/C=C(\CCC)C(NS(=O)(=O)c1ccc(C(F)(F)F)cc1)c1ccc(-c2ccccc2)cc1 (configuration not stated),-47.4%,.,22.4µM*,-4.2%,-15.5%,.
COc1ccc(CCNC2CC(=O)N(N(C)C)C2=O)cc1OC (configuration not stated),5.5%[10 µM],.,-14.6%,1.4%,.,4.2%[9.22 µM]
CCOc1ccc(NC(=O)c2cccnc2C(=O)O)cc1,-7.9%,-7.5,22.4µM*,-8.1%[38.3 µM],-6.3%,10.3%
O=C1C(Cl)=C(N2CCOCC2)C(=O)N1c1ccccc1Cl,-7.1%,-0.1,?,-3.4%[38.3 µM],-8.5%,24.5%
Nc1ccccc1NC1CCCCC1,?,.,3.0%,2.2%,.,17.8%
CC[n+]1c(/C=C/C=C/N(C(C)=O)c2ccccc2)sc2ccccc21,-37.8%,1.7,3.55µM*,46.7%[38.3 µM],-26.4%,-30.7%
CCCCCCC#CC1C=CC(OC(=O)OCC)C(COC(=O)OCC)O1 (configuration not stated),2µM*,.,3.98µM*,.,.,.
SMILES,HTT ATP protect,IMPase inh,ALDH1A1 inh,IMPase Li cell,HPGD inh,HttQ103 aggreg
CC(=O)c1cccc(NC(=O)c2cnn3ccccc23)c1,-45.5%,-1.7,-17.6%,-2.8%[38.3 µM],-29.8%,-14.7%
Brc1ccc2c(c1)OCCOCCOc1cc(Br)ccc1OCCOCCOCCO2,-16.7%[10 µM],4.3,2.5%,17.8%,-10.5%,25.1µM*
COc1ccc2cnn(Cc3ccccc3)c(=O)c2c1OC,-23.8%[0.074 µM],-3.2,3.55µM*,.,.,?
O=[N+]([O-])c1cc(Br)cc(C=Nc2ccc3c(c2)OCO3)c1O,-21.2%[10 µM],.,10µM*,.,.,0.0%[9.22 µM]
COc1cccc(C2C(C#N)=C(N)Oc3c2oc(CO)cc3=O)c1 (configuration not stated),4.8%[10 µM],-3.7,8.3%,1.7%,-15.6%,26.4%
Cn1c2c(c(=O)n(C)c1=O)C(NS(=O)(=O)c1ccccc1)(C(F)(F)F)C(=O)N2 (configuration not stated),3.55µM*,?,5.0%,-11.6%[38.3 µM],-12.2%,11.4%
CCOC(=O)c1c(N)sc(C(N)=O)c1C,-0.4%,-13.4,25.1µM*,-10.4%[38.3 µM],?,-5.6%
Cc1onc(-c2ccccc2)c1CNS(=O)(=O)c1ccccc1,-12.3%[10 µM],.,?,.,.,-20.7%[9.22 µM]
COC(=O)[C@H](COC(C)(C)C)NC(=O)O[C@@H]1Cc2cc(Br)ccc2O[C@H]1c1cccc(OC)c1,-27.0%,.,15.8%,21.2%,-4.0%,.
COc1cccc(-c2nn(-c3ccccc3)cc2/C=C(/NC(=O)c2ccccc2)C(=O)O)c1,19.2%[10 µM],.,.,.,.,23.2%[9.22 µM]
Cc1nn(-c2ccccn2)c2c1-c1nc(N)ncc1CC2,-57.4%,2.7,?,-14.5%[38.3 µM],?,11.2µM*
CC(C)CC(=O)O/N=C1\C(=O)N(Cc2ccc(Cl)cc2)c2ccc([N+](=O)[O-])cc21,-24.6%,-6.3,?,-2.0%[38.3 µM],14.1µM*,?
COc1cc(OC)cc(-c2nc3n(n2)C(c2ccccc2F)C(C(=O)Nc2cccnc2)=C(C)N3)c1 (configuration not stated),.,5.9,.,.,.,.
CCC(C)c1ccc(OCC(=O)Nc2ccc(-c3nc4ncccc4o3)cc2)cc1 (configuration not stated),.,-4.0,.,.,.,.
COC(=O)NC/C=C\c1nc(CCCO)co1,8.5%[10 µM],.,-9.1%[13.5 µM],.,.,.
CC(=O)C1=C(C)NC(SCC(=O)c2cc(Cl)ccc2Cl)=C(C#N)C1c1ccco1 (configuration not stated),-3.5%,6.5,25.1µM*,-1.0%[38.3 µM],28.2µM*,?
O=C(c1ccc2nc(-c3ccco3)c(-c3ccco3)nc2c1)N1CCN(c2ccccc2)CC1,-5.3%[0.074 µM],8.9,8.91µM*,27.0%[38.3 µM],?,?
Cc1cccc(N(CC(=O)Nc2cccc(Cl)c2C)S(C)(=O)=O)c1C,.,0.3,.,.,.,.
O=C(CSc1nc2ccccc2o1)c1cc2ccccc2oc1=O,17.7%[10 µM],-0.7,-4.3%,8.6%,-6.0%,-20.0%

# Source: PubChem
